Consider five molecules from PubChem BioAssay (NCATS).

Test [1] has as its target Catechol O-methyltransferase (Homo sapiens) (UniProt P21964). The test can be described thus: Confirmatory Screen for Target Class Profiling of Small Molecule Inhibitors of Methyltransferases (AID 1745852). As to activity change, negative = inhibition: % is scaled to controls: 0 for no effect and ±100 for the full control effect. Particulars: MTase-Glo luminescence, SAH detection, recombinant enzyme; measured here: COMT max response; stronger effect = lower value.
Test [2] has as its target Guanidinoacetate N-methyltransferase (Homo sapiens) (UniProt Q14353). The test is described as above. Particulars: MTase-Glo luminescence, SAH detection, recombinant enzyme; activity change, negative = inhibition: at 57.3 µM (top of the series) unless noted.
Test [3] addresses Nicotinamide N-methyltransferase (Homo sapiens) (UniProt P40261). The description is as above. As to conditions: MTase-Glo luminescence, SAH detection, recombinant enzyme; measured here: NNMT max response; stronger effect = lower value.
Test [4] has as its target Phenylethanolamine N-methyltransferase (Homo sapiens) (UniProt P11086). The test is described as above. As to conditions: MTase-Glo luminescence, SAH detection, recombinant enzyme; measured here: PNMT max response; stronger effect = lower value.
Test [5] is described as follows: NCATS anti-infectives library activity on HEK293 viability as a counter-qHTS vs the C. elegans viability qHTS (AID 1745854). Also: % is scaled to controls: 0 for no effect and ±100 for the full control effect. Particulars: HEK293 viability counter-screen; series mostly up to 41.8 µM. Summed up:
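Cytotoxicity counter-screen to a worm viability qHTS: CellTiter-Glo luminescence read 10 min after reagent addition. Compounds (final up to 41.7 uM, a 1:5 dilution series) incubated 24 hr at 37C with 1,500 HEK293 cells per well; digitonin control.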

Test [6] addresses Glutathione peroxidase 1 (Homo sapiens) (UniProt P07203). The test can be described thus: Primary qHTS Assay for Inhibitors of Recombinant Selenoprotein Glutathione Peroxidase 1 (GPX1) (AID 1845191). Also: nearly all actives have a fitted effect of over 65% in size. As to conditions: recombinant GPX1, GR-coupled NADPH fluorescence, 15 min; series mostly up to 48.8 µM. The gist of the method: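 NADPH consumption tracked by fluorescence at 340/450 nm between t=0 and t=15 min, room temperature. Final mix: 10 nM GPX1, 100 nM glutathione reductase, 1 mM GSH, 0.5 mM NADPH, 0.5 mM cumene hydroperoxide, 0.01% BSA; 30 min compound–enzyme preincubation.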

Test [7] deals with Phospholipid hydroperoxide glutathione peroxidase GPX4 (Homo sapiens) (UniProt P36969). The test can be described thus: Primary qHTS Assay for Inhibitors of Recombinant Selenoprotein Glutathione Peroxidase 4 (GPX4) (AID 1845192). Also: % is scaled to controls: 0 for no effect and ±100 for the full control effect; nearly all actives have a fitted effect of over 65% in size. As to conditions: recombinant GPX4, GR-coupled NADPH fluorescence, 15 min; series mostly up to 50 µM. The gist of the method: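 NADPH consumption followed by fluorescence at 340/450 nm, t=0 and after 15 min at room temperature. Reaction started with cumene hydroperoxide (0.5 mM final) after 30 min compound–GPX4 preincubation; final 200 nM GPX4, 100 nM GR, 1 mM GSH, 0.5 mM NADPH.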

Test [8] has as its target Luciferin 4-monooxygenase (Photinus pyralis) (UniProt P08659). Put plainly: Primary firefly luciferase (FLuc) qHTS assay for identification of artifact compounds. (AID 1845220).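 Also: plate controls were DMSO vehicle for no effect and no enzyme for full effect; nearly all actives have a fitted effect of over 60% in size.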 Particulars: purified firefly luciferase, luminescence, 5 min; series mostly up to 54.1 µM. The gist of the method:
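Compounds sat 15 min at room temperature with 10 uM luciferin and 10 uM ATP (pH 7.6 Tris acetate). Firefly luciferase (10 nM final) was then added, and luminescence was read 5 min later. Data normalized to no-enzyme and DMSO controls were Hill-fitted.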

Test [9] is described as follows: Primary fluorescence-based thiol-reactive (MSTI) qHTS assay for identification of artifact compounds. (AID 1845221).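 Also: thiol-reactive compounds lower the probe fluorescence signal; nearly all actives have a fitted effect of over 65% in size.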 Particulars: MSTI thiol-reactivity probe, 1 h; series mostly up to 53.8 µM. The gist of the method: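 qHTS titration of compound; 4 uM MSTI, PBS pH 7.4, 2% DMSO; 1 h RT, dark; fluorescence 525/598 nm; normalized to Acetyl-MSTI and MSTI; 4-parameter Hill fit.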

Test [10] relates to Nanoluciferase (engineered Oplophorus gracilirostris luciferase). The test can be described thus: Primary Nanoluciferase (NLuc) qHTS assay for identification of artifact compounds. (AID 1845222).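 Also: 0% = DMSO and -100% = no enzyme.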 Particulars: NLuc-conditioned medium, Nano-Glo luminescence, 5 min; series mostly up to 54.1 µM. Summed up: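 Luminescence from secreted NLuc (filtered, 1:55-diluted S16 cell medium) read 5 min after Nano-Glo substrate; compounds preincubated 15 min, RT. Hill fits of inhibition normalized to DMSO and no-enzyme.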

A short description of test [11]: Primary redox qHTS assay for identification of artifact compounds. (AID 1845223). As to conditions: Amplex Red/HRP redox cycling with DTT, fluorescence; series mostly up to 53.8 µM. The gist of the method: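 Redox-cycling detection via DTT (250 uM final) oxidation coupled to Amplex Red (25 uM)/HRP (250 mU/mL) in HBSS. 15 min preincubation plus 30 min after DTT, room temperature. Ex/Em 525/598 nm; 4-parameter Hill fit against DMSO and 10 uM DA3003.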

The nature of test [12]: Quantitative High-Throughput drug screen in 47 multiple myeloma cell lines against the NCATS MIPE library collection: FR4_PLB cell viability assay (AID 1918924; also: potency is read from the fitted curve at half-maximal effect; nearly all actives have a fitted effect of over 35% in size). As to conditions: FR4_PLB myeloma cells viability, CellTiter-Glo ATP, 48 h; series mostly up to 45.8 µM. The gist of the method: (§1)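 Myeloma cells (500 per well) were exposed to MIPE 4.0 compounds by pin transfer and incubated 48 hours at 37C, 5% CO2. Viability was read as ATP by CellTiter-Glo luminescence, normalised to DMSO (100%) and media-only (0%) wells.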

The nature of test [13]: Quantitative High-Throughput drug screen in 47 multiple myeloma cell lines against the NCATS MIPE library collection: Delta47_JCRB cell viability assay (AID 1918925; also: potency is read from the fitted curve at half-maximal effect; nearly all actives have a fitted effect of over 45% in size). As to conditions: Delta47 myeloma viability, CellTiter-Glo ATP, 48 h; series mostly up to 45.8 µM. The gist of the method: (§2)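 Steps: seed 500 cells per well; pin-transfer MIPE 4.0 library; incubate 48 h at 37C, 5% CO2, humidified; add CellTiter-Glo, 5 min room temperature; read luminescence.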

Test [14] can be described thus: Quantitative High-Throughput drug screen in 47 multiple myeloma cell lines against the NCATS MIPE library collection: EJM_DSMZ cell viability assay (AID 1918926; also: potency is read from the fitted curve at half-maximal effect; nearly all actives have a fitted effect of over 30% in size). Particulars: EJM myeloma cell viability, CellTiter-Glo ATP, 48 h; series mostly up to 45.8 µM. The gist of the method:
as §2

The nature of test [15]: Quantitative High-Throughput drug screen in 47 multiple myeloma cell lines against the NCATS MIPE library collection: AMO1_DSMZ cell viability assay (AID 1918927; also: potency is read from the fitted curve at half-maximal effect; nearly all actives have a fitted effect of over 30% in size). Particulars: AMO1 myeloma cells viability, CellTiter-Glo ATP luminescence, 48 h; series mostly up to 45.8 µM. Summed up:
as §2

Test [16] is described as follows: Quantitative High-Throughput drug screen in 47 multiple myeloma cell lines against the NCATS MIPE library collection: ARP1_JJKsccF8 cell viability assay (AID 1918928; also: potency is read from the fitted curve at half-maximal effect; nearly all actives have a fitted effect of over 40% in size). As to conditions: ARP1 myeloma cells viability, CellTiter-Glo ATP, 48 h; series mostly up to 45.8 µM. The gist of the method:
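CellTiter-Glo luminescence after 48 h exposure gives viability, scaled between DMSO-only (100%) and media-only (0%) controls. Library compounds are pinned onto 500 myeloma cells per well, incubated at 37C with 5% CO2.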

Test [17] is described as follows: Quantitative High-Throughput drug screen in 47 multiple myeloma cell lines against the NCATS MIPE library collection: ARD_JJKsccE7 cell viability assay (AID 1918929; also: potency is read from the fitted curve at half-maximal effect). As to conditions: ARD myeloma cell line viability, CellTiter-Glo, 48 h; series mostly up to 45.8 µM. The gist of the method:
as §2

The nature of test [18]: NCATS anti-infectives library activity on the primary C. elegans qHTS viability assay (AID 1745855; calls by dose curve). Particulars: C. elegans worm area imaging, day 7; series mostly up to 41.8 µM. Summed up:
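GFP read-out by 488 nm laser cytometry at day 0, 3 and 7, gated on object perimeter, area and peak intensity, scored viability of PE254-GFP-FLuc worms exposed to compound in S medium with bacterial capsules at 21 °C.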

The nature of test [19]: Quantitative High-Throughput drug screen in 47 multiple myeloma cell lines against the NCATS MIPE library collection: Karpas620_DSMZ cell viability assay (AID 1918959). Also: potency is read from the fitted curve at half-maximal effect; nearly all actives have a fitted effect of over 30% in size. Particulars: Karpas620 myeloma viability, CellTiter-Glo ATP luminescence, 48 h; series mostly up to 45.8 µM. Summed up: as §1

Molecules are shown by their SMILES. Records with an inconclusive call do not appear. Active and inactive are the calls of the source. Unless noted, calls follow the shape of the dose curve; as a rule, active = well fitted curve in the direction sought with a large enough effect; inconclusive = small, poorly fitted or top-dose-only effect, or another doubt; inactive = no such curve, though single readings can be large; an effect the other way counts as inactive or inconclusive.

Catechol O-methyltransferase (Homo sapiens), sequence (P21964 whole entry, looked up): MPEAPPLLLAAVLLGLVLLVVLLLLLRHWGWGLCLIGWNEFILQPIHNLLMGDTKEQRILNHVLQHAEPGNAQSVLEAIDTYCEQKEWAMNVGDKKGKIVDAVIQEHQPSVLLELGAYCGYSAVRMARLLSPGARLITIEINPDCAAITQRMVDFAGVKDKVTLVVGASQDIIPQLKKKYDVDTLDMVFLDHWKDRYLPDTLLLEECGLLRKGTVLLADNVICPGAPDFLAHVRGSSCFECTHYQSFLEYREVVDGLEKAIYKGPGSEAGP
Nicotinamide N-methyltransferase (Homo sapiens), sequence (P40261 whole entry, looked up): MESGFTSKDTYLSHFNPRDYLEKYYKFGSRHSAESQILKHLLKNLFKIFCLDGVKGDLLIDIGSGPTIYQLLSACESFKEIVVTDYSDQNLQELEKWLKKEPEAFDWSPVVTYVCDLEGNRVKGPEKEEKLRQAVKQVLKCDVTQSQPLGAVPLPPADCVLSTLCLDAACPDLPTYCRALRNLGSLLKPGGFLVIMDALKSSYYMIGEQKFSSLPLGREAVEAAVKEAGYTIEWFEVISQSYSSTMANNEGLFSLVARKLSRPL
Phospholipid hydroperoxide glutathione peroxidase GPX4 (Homo sapiens), sequence (P36969 whole entry, looked up): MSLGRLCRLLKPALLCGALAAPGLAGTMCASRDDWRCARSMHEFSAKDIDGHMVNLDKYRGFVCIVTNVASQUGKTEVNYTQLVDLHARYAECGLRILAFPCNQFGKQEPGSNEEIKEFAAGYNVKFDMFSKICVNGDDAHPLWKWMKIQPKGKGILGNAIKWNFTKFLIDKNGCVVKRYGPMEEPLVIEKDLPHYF
Glutathione peroxidase 1 (Homo sapiens), sequence (P07203 whole entry, looked up): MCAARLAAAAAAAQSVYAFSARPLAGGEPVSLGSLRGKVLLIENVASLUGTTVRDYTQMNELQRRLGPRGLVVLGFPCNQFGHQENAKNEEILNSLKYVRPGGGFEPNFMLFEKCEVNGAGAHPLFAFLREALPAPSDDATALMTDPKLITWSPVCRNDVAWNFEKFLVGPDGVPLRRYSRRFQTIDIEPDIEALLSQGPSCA
Phenylethanolamine N-methyltransferase (Homo sapiens), sequence (P11086 whole entry, looked up): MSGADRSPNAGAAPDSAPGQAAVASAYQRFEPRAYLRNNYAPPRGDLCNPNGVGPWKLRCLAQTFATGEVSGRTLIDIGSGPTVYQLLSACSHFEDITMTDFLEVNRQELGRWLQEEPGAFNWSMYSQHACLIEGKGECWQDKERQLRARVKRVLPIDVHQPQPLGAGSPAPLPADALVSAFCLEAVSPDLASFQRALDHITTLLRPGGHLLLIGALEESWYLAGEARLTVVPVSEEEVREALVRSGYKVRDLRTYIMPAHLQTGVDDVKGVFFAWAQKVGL

With `Nc1ccccc1NC(=O)c1ccc(CNc2nccc(-c3cccnc3)n2)cc1`, the activity was -14% in test [1], -33.2% in test [3] and -7.44% in test [4]. Moreover, the activity change, negative = inhibition in test [2] is -1.06%. Moreover, the Potency entry in test [5], in test [6], in test [7], in test [8], in test [9] and in test [10] was “inactive” throughout. In test [11], the Potency result is “inactive”. The Potency is 0.935 µM (active) in test [12]; 0.166 µM (active) in test [13]; 3.32 µM (active) in test [14]; 0.59 µM (active) in [15]; 0.662 µM (active) in test [16]; 0.935 µM (active) in test [17].
In the case of `Nc1nccc(Oc2ccc(NC(=O)c3c[nH]cc(-c4ccc(F)cc4)c3=O)cc2F)c1Cl`, the activity in test [1] is -3.16%; in test [3] it was -55.9%; in test [4] it was -3%. The activity change, negative = inhibition in test [2] was -6.18%. Further, the Potency result in test [6], in test [7], in test [9] and in test [11] was “inactive” throughout. The Potency in test [13] was 16.6 µM (active); in [14], 5.9 µM (active); in test [15] it was 2.35 µM (active); in test [16], 14.8 µM (active); in test [17], 6.62 µM (active).
For the molecule `Cc1cc(Nc2nc(N[C@@H](C)c3ccc(F)cc3)c(C#N)cc2F)n[nH]1`, the activity was -4.92% in test [1], -35.7% in test [3] and -6.34% in test [4]. The activity change, negative = inhibition in test [2] was 0%. Further, the Potency result in test [18], in test [6], in [7], in test [8], in test [9] and in test [11] was “inactive” throughout. In addition, the Potency in [13] is 2.96 µM (active); in test [14], 16.6 µM (active); in [15] it was 0.235 µM (active); in test [16], 1.05 µM (active); in [17], 0.332 µM (active).
For `O=C(c1ccc(Nc2nccc(-c3cc4ccccc4s3)n2)cc1)N1CCC(N2CCCC2)CC1`, the activity in test [1] was -18.2%; in test [3] it was -19.2%; in [4], -17.2%. In addition, the activity change, negative = inhibition in [2] is -6.01%. Further, the Potency result in test [6], in test [7], in test [8], in test [9], in [10] and in [11] was “inactive” each time. For the same molecule, the Potency in test [12] was 13.2 µM (active); in test [13], 2.96 µM (active); in test [15], 7.43 µM (active); in [16] it was 13.2 µM (active); in test [17], 9.35 µM (active); in test [19] it was 4.18 µM (active).
With `COc1cc2c(cc1-c1c(C)noc1C)ncc1[nH]c(=O)n([C@H](C)c3ccccn3)c12`, the Potency result in [5], in test [6], in test [7], in test [8], in test [9] and in test [10] was “inactive” each time. In test [11], the Potency result is “inactive”. Also, the Potency is 0.833 µM (active) in test [12]; 0.418 µM (active) in test [13]; 10.5 µM (active) in test [14]; 0.332 µM (active) in test [15]; 0.332 µM (active) in test [16]; 0.296 µM (active) in test [17]. The Potency in [19] was 5.9 µM (active).
